Potency, outcome and activity change, positive = activation data for seven compounds are collected here from PubChem BioAssay (Tox21).

Test [1] in a line: qHTS assay to identify small molecule antagonists of the estrogen related receptor (ERR) signaling pathway from Tox21 library - cell viability counter screen (AID 1224834). Note: nearly all actives have a fitted effect of over 30% in size. The essentials: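 In this quantitative HTS format, ERR cells receive compounds in DMSO and are incubated for 17.5 h at 37 C. Live-cell protease activity is then detected with CellTiter-Fluor.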
Background: In qHTS, concentration-response curves come from the screen itself.

The target of test [2] is Luciferin 4-monooxygenase (Photinus pyralis) (UniProt P08659). The test can be described thus: qHTS assay to identify small molecule inhibitors of firefly luciferase (AID 1224835). Note: nearly all actives have a fitted effect of over 25% in size. The essentials: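 Biochemical qHTS: compounds run as interplate titrations against purified firefly enzyme, with D-luciferin and ATP each at its KM concentration. Light output recorded by CCD imaging.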
Sequence of Luciferin 4-monooxygenase (Photinus pyralis) (P08659 whole entry, looked up): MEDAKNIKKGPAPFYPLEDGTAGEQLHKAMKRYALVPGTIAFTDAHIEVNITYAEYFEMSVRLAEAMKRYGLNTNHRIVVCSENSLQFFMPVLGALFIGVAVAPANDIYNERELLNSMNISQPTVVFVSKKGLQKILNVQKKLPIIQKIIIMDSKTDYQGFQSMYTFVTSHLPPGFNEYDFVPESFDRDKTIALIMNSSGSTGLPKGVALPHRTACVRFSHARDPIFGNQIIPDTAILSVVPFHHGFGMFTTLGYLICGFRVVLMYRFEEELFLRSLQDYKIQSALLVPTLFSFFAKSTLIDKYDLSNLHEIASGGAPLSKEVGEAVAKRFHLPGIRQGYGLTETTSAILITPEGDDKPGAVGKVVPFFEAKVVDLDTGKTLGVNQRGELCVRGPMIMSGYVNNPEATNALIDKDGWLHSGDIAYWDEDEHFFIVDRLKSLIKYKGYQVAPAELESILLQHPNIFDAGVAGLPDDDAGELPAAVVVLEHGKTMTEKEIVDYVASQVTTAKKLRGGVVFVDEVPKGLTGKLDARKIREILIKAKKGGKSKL

Test [3] is described as follows: qHTS assay to identify small molecule agonists of the constitutive androstane receptor (CAR) signaling pathway - cell viability counter screen (AID 1224836). Note: nearly all actives have a fitted effect of over 45% in size. Note: potency is the fitted concentration of half-maximal effect. The gist of the method: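 Cells were seeded and incubated 4 hrs. Compounds were added across 15 concentrations together with PK11195 at 0.75 uM final. Plates were incubated 23 hrs at 37 C. CellTiter-Fluor was added and fluorescence measured.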

Test [4] in a line: qHTS assay to identify small molecule antagonists of the constitutive androstane receptor (CAR) signaling pathway - cell viability counter screen (AID 1224837). Note: nearly all actives have a fitted effect of over 45% in size. The essentials: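 In quantitative HTS format, compounds at 15 concentrations were applied to HepG2 cells double-transfected with hCAR and CYP2B6-2.2kb under 50 nM CITCO stimulation; live-cell protease activity was read after 23 hr via CellTiter-Fluor.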

Test [5] can be described thus: qHTS assay to identify small molecule antagonists of the estrogen related receptor signaling pathway with the pleiotropic PPARgamma coactivator (PGC) from Tox21 10K library - cell viability counter screen (AID 1224840; active = well fitted cell-killing curve with a large enough effect in the repeat runs, not every such curve was filed as active; note: nearly all actives have a fitted effect of over 40% in size). The gist of the method:
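Viability counter screen, PGC/ERR cells: 17.5 h compound exposure at 37 C, CellTiter-Fluor fluorescence endpoint.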

In test [6] the target is Thyrotropin receptor (Homo sapiens) (UniProt P16473). The test can be described thus: qHTS assay to identify small molecule agonists of the thyroid stimulating hormone receptor (TSHR) signaling pathway (AID 1224843; calls by dose curve; note: nearly all actives have a fitted effect of over 45% in size). The essentials:
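Agonist-mode screen: TSHR HEK293 cells received test chemicals for half an hour at room temperature, then HTRF cAMP detection reagents for one hour prior to fluorescence measurement. Each chemical ran as a 15-concentration series, triplicated.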

Test [7] in a line: qHTS assay to identify small molecule agonists of the hypoxia (HIF-1) signaling pathway - cell viability counter screen (AID 1224844; calls by dose curve; note: nearly all actives have a fitted effect of over 50% in size). The essentials:
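Same wells as the HIF-1 reporter screen; ME-180 cells carrying HRE-bla, 17 hr treatment at 37C; CellTiter-Glo luminescence read after 30 min at room temperature.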

The nature of test [8]: qHTS assay to identify small molecule agonists of H2AX (AID 1224845; active = well fitted activation curve with a large enough effect in the signal ratio in the repeat runs, not every such curve was filed as active; the % refers to the signal ratio; note: potency is the fitted concentration of half-maximal effect). The gist of the method:
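Wild-type CHO-K1 cells, plated overnight, exposed 3hr at 37C to 15 concentrations (0.76% DMSO final). Lysed, then HTRF anti-pH2AX (S139) cryptate and anti-H2AX-d2 antibodies, 24 hr room temperature; 665/620 nm emission read.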

Test [9] in a line: qHTS assay to identify small molecule agonists of the hypoxia (HIF-1) signaling pathway (AID 1224846; active = well fitted activation curve with a large enough effect in the signal ratio in the repeat runs, not every such curve was filed as active; the % refers to the signal ratio). The essentials:
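In ME-180 cells bearing an HRE-bla construct, 17 h treatment with DMSO-dissolved compounds at 37C was followed by CCF4-AM loading to quantify reporter induction.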

Test [10] can be described thus: qHTS assay to identify small molecule agonists of H2AX - cell viability counter screen (AID 1224847; calls by dose curve; note: top concentration of the series differs between compounds; nearly all actives have a fitted effect of over 30% in size). The gist of the method: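 Cytotoxicity counter screen in wild-type CHO-K1 cells: a 3 hr compound treatment at 37C across 15 concentrations, followed by CellTiter-Glo luminescence to gauge viable cells.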
A short description of test [11]: qHTS RealTime-Glo MT Cell Viability Assay in HepG2 cells - 24 hour (AID 1224867). Note: nearly all actives have a fitted effect of over 50% in size. The essentials: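 Cell number in HepG2 cultures estimated from NanoLuc luminescence generated by metabolic reduction of a prosubstrate by living cells. The homogeneous, nonlytic format allowed repeated reads at 0, 8, 16, 24, 32 and 40 h of compound exposure.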
The nature of test [12]: qHTS RealTime-Glo MT Cell Viability Assay in HEK293 cells - 32 hour (AID 1224868). Note: nearly all actives have a fitted effect of over 50% in size. Note: potency is the fitted concentration of half-maximal effect. The essentials: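 Homogeneous bioluminescent viability format in HEK293 cells (600 cells/well). Following 5 h at 37 C/5% CO2, 23 nL compound was pintooled; the signal was measured repeatedly during 40 h incubation.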
A short description of test [13]: A CellTox Green Cytotoxicity Assay to monitor cytotoxicity in HEK293 cells - 0 hour (AID 1224869). Note: nearly all actives have a fitted effect of over 50% in size. The gist of the method:
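Homogeneous no-lysis format: HEK293 cell suspension mixed with CellTox Green reagent, seeded, incubated 5 h at 37 C/5% CO2, then dosed by pintool with compound in DMSO.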

Test [14] concerns the target Nuclear receptor subfamily 1 group I member 3 (Homo sapiens) (UniProt Q14994). The test can be described thus: qHTS assay to identify small molecule antagonists of the constitutive androstane receptor (CAR) signaling pathway (AID 1224838). Note: nearly all actives have a fitted effect of over 40% in size. The essentials: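 CITCO-stimulated (50 nM final) HepG2 cells stably transfected with hCAR and CYP2B6-2.2kb luciferase were exposed to compounds at 15 concentrations for 24 h at 37 C/5% CO2. A luciferase reagent was added and luminescence recorded after 30 min.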

Test [15] has the same target. The test can be described thus: qHTS assay to identify small molecule agonists of the constitutive androstane receptor (CAR) signaling pathway (AID 1224839).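 For activation: HepG2 cells stably carrying human CAR and a CYP2B6 luciferase reporter.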 Note: nearly all actives have a fitted effect of over 15% in size. Note: potency is the fitted concentration of half-maximal effect. The essentials:
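Cells were plated and incubated 4 hrs, then dosed with compounds at 15 concentrations. PK11195 was added to 0.75 uM final. After 24 hrs at 37 C, luciferase luminescence was measured.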

The nature of test [16]: qHTS assay to identify small molecule antagonists of the estrogen related receptor signaling pathway with the pleiotropic PPARgamma coactivator (PGC) from Tox21 10K library (AID 1224841; call rule not given here). The gist of the method:
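In the PGC/ERR line, DMSO solutions of test chemicals are pin-delivered to 2,000 cells/well six hours after dispensing. Following eighteen hours' incubation, One-Glo reagent is added and luminescence recorded.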

Test [17] in a line: qHTS assay to identify small molecule agonists of the estrogen related receptor signaling pathway with the pleiotropic PPARgamma coactivator (PGC) from Tox21 10K library (AID 1224842). Note: nearly all actives have a fitted effect of over 15% in size. The essentials:
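PGC/ERR reporter cell line, 2,000 cells per well, incubated 6 h at 37 C before 23 nL compound in DMSO was added. After 18 h at 37 C, One-Glo luminescence read following 30 min at room temperature.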

Test [18] in a line: qHTS assay to identify small molecule agonists of the estrogen related receptor (ERR) signaling pathway from Tox21 library (AID 1224849; calls by dose curve; note: nearly all actives have a fitted effect of over 15% in size). The note with it: ERR reporter cell line, ONE-Glo luciferase, 18 h; at 92.4 µM (top of the series) unless noted. The gist of the method:
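Reporter cells (ERR, NTP source) treated with Tox21 10K compounds 18 h, 37 C. Readout: ONE-Glo luminescence, 30 min RT.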

Test [19] is described as follows: qHTS assay to identify small molecule antagonists of the estrogen related receptor (ERR) signaling pathway from Tox21 library (AID 1224848). Note: nearly all actives have a fitted effect of over 50% in size. Note: potency is the fitted concentration of half-maximal effect. The essentials:
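Quantitative high-throughput format: ERR reporter cells (2,000/well) pre-incubated 6 h, treated 18 h at 37 C with compounds in DMSO alongside positive and negative controls, then read by ONE-Glo luminescence.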

The structures appear in SMILES notation. A number with no mark means an inactive call. Inconclusive results are not listed. Calls of active or inactive are those of the source. Unless noted, calls come from the whole dose curve; as a rule, active = well fitted curve in the direction sought with a large enough effect in the repeat runs; inconclusive = weak or mixed curves; inactive = no such curve, though single readings can be large; an effect the other way counts as inactive or inconclusive.
% is set by controls: 0 for no effect and ±100 for the full control effect.

Sequence of Thyrotropin receptor (Homo sapiens) (P16473 whole entry, looked up): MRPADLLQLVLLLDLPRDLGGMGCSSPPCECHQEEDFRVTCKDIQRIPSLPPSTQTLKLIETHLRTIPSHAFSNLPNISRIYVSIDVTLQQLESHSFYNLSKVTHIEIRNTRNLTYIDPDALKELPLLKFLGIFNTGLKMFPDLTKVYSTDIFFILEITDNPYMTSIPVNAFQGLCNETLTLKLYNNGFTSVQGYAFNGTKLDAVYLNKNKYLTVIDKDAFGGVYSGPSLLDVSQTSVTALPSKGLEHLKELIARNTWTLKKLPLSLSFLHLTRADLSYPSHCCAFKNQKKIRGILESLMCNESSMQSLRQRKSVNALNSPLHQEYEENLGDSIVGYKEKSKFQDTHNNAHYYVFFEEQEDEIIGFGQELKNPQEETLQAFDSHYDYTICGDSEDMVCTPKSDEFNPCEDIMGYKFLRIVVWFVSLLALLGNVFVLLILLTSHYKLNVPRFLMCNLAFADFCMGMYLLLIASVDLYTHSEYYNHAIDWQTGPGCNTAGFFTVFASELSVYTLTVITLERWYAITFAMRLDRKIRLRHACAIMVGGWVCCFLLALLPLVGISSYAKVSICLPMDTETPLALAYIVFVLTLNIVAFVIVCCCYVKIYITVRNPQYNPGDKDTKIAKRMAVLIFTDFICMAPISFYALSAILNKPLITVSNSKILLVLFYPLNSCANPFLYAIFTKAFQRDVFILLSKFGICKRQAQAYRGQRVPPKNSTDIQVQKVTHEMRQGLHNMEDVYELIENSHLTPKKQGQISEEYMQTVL
Sequence of Nuclear receptor subfamily 1 group I member 3 (Homo sapiens) (Q14994 whole entry, looked up): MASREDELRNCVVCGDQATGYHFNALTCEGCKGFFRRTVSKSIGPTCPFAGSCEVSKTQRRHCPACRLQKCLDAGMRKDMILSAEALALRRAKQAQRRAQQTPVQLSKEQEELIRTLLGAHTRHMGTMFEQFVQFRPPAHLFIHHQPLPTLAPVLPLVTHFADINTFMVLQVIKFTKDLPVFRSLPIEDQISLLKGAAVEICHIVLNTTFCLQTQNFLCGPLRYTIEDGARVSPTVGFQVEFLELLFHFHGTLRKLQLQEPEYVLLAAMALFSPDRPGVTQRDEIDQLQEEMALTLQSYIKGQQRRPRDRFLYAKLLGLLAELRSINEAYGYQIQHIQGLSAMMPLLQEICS

In the case of `NNC(=O)c1cccnc1`, the Potency entry in test [1], in [2], in [3], in test [4], in test [5] and in [6] was “inactive” throughout. The Potency entry in test [7], in [8], in test [10], in test [11], in test [12] and in test [13] was “inactive” each time. Besides, in test [9], the outcome was inactive.

Regarding `Clc1ccc(C(OCCN2CCCCC2)c2ccccc2)cc1` (stereo not given), the Potency result in test [2], in test [3], in [4], in [14], in [15] and in test [5] was “inactive” each time. Besides, the Potency entry in test [16], in test [17], in test [6], in test [8], in [10] and in [11] was “inactive” in each case. Moreover, in test [13], the Potency result was “inactive”. The call in [9] was inactive. Besides, the activity change, positive = activation in test [18] is -17.2% [at 42.5 µM].

Take `C=C(C#N)CCC#N`: the Potency result in test [2], in test [3], in test [4], in test [14], in [15] and in test [5] was “inactive” throughout. Further, the Potency result in test [16], in test [17], in test [6], in [7], in test [8] and in [10] was “inactive” throughout. In addition, the Potency entry in test [19], in test [11] and in test [12] was “inactive” throughout. The call in [9] was inactive. Besides, the activity change, positive = activation in [18] is 0.822%.

For the compound `Clc1cc(C(Cl)(Cl)Cl)cnc1Cl`, the Potency entry in test [1], in test [2], in test [5], in test [16], in test [17] and in test [6] was “inactive” throughout. Further, the Potency result in [10], in [19], in [11] and in test [13] was “inactive” each time. For the same compound, the Potency in test [3] is 43.3 µM (active); in test [8], 89.8 µM (active); in test [12], 34.7 µM (active). In test [9], the compound was classed as inactive. In test [18], the activity change, positive = activation is 0.0985%.

Regarding `C=CC(=O)OCCCCO`, the Potency entry in test [2], in test [3], in test [4], in test [14], in [15] and in test [5] was “inactive” in each case. Further, the Potency result in [16], in test [17], in test [6], in test [7], in [10] and in test [19] was “inactive” throughout. Further, the Potency entry in test [11], in test [12] and in test [13] was “inactive” in each case. The activity change, positive = activation in [18] is 68.3% (active).

`CNP(=O)(OC)Oc1ccc(C(C)(C)C)cc1Cl` (stereo not given): the Potency entry in test [1], in [3], in test [4], in test [14], in [5] and in test [16] was “inactive” each time. Besides, the Potency result in test [17], in test [6], in test [7], in test [8], in test [11] and in test [13] was “inactive” each time. Further, the Potency in [15] and in [19] was 48.6 µM (active) each time. In addition, in test [9], the compound was called inactive. Besides, the activity change, positive = activation in [18] was -37.4%.

For `C=CC(=O)OC`, the Potency result in test [1], in test [3], in test [4], in test [14], in test [15] and in test [5] was “inactive” each time. Further, the Potency result in test [6], in test [8], in [10], in test [11], in [12] and in test [13] was “inactive” in each case. For the same compound, in test [9], the result was inactive.
